Laboratory results: PubChem BioAssay (EPA / NIEHS)
Several values for one entry are separate records, joined by “and”; a condition that tells them apart may be missing. Identical values can stand only once. Records with an inconclusive call do not appear. The source holds several records for some structures; these can differ, active in one and inactive in another. Activity calls are given as the source filed them. How the source made its calls: active means hit-call score of the fitted dose curve at least 0.9, where 1 is the maximum; inconclusive means response in the unintended direction; inactive means score below 0.9.

Assays:
[1] = ATG_M_06_XSP2: Attagene TRANS-FACTORIAL Multi-Species (XSP2) HepG2 Assay for M06 Transcription Factor (Internal Marker) (AID 2283811);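 further: hits are increases in signal above the DMSO baseline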
In short: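 HepG2, multiplexed reporter transfection; 24 h dosing; AR stimulated with 3 nM 6-alpha-fluorotestosterone + 1.5 nM norgestrel; RNA → RT-PCR → 6-FAM primer extension → HpaI → CE. Positive direction vs DMSO.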

[2] = test system: turtle Estrogen Receptor (ERa), gene 101933533; assay: ATG_trERa_XSP2: Attagene TRANS-FACTORIAL Multi-Species (XSP2) HepG2 Assay for turtle Estrogen Receptor (ERa) (AID 2283812);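 further: human HepG2 liver cells transiently expressing turtle ERa-Gal4 chimeric receptor; actives raise reporter signal above DMSO so AC50 reflects agonist activity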
In short: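 HepG2 cells transiently transfected with GAL4-UAS reporter units expressing turtle ERa-Gal4 chimera. Reporter mRNA measured after 24 h dosing by RT-PCR, fluorescent labelling and capillary electrophoresis; gain of signal fitted versus DMSO.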

[3] = biological target: Estrogen receptor beta (Homo sapiens) (UniProt Q92731); assay: ATG_hERb_XSP2: Attagene TRANS-FACTORIAL Multi-Species (XSP2) HepG2 Assay for human Estrogen Receptor (ERb) (AID 2283813);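 further: actives raise reporter mRNA above DMSO so AC50 reflects agonist induction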
Estrogen receptor beta (Homo sapiens), sequence (Q92731 whole entry, looked up): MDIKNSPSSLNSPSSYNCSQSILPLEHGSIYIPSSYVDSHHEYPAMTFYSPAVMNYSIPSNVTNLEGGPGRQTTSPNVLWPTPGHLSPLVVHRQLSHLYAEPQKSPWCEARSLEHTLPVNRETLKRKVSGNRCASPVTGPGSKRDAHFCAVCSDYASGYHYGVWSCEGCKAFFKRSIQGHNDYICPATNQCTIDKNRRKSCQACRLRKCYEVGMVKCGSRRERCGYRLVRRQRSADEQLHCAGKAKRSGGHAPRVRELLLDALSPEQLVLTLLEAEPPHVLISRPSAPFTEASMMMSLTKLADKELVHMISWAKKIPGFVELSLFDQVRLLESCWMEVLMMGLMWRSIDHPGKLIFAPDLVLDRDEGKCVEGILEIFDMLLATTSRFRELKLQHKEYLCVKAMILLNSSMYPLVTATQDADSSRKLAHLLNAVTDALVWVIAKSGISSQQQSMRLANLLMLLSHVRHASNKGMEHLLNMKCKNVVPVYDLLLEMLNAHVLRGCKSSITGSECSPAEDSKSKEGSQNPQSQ
Description: ATG_XSP2_multi-species_TRANS is a cell-based, multiplexed assay created by modifying the existing Attagene TRANS-FACTORIAL system to include a panel of nuclear receptors from some or all the following species: human (Homo sapiens), mouse (Mus musculus), frog (Xenopus laevis), zebrafish (Danio rerio), chicken (Gallus gallus), and turtle (Chrysemys picta). The ECOTOX-FACTORIAL format uses HepG2, a human liver cell line, with measurements taken at 24 hours after chemical dosing in a 24-well plate. Xsp2 included 3 nM 6-alpha-fluorotestosterone and 1.5 nM norgestrel to stimulate the androgen receptor.ATG_hERb_XSP2 is one of 29 assay components measured or calculated from the ATG_XSP2_multi-species_TRANS assay. It is designed to make measurements of mRNA induction, a form of inducible reporter, as detected with fluorescence intensity signals by Reverse transcription polymerase chain reaction (RT-PCR) and Capillary electrophoresis technology.The assay endpoint ATG_hERb_XSP2 was analyzed in the positive analysis fitting direction relative to DMSO as the negative control and baseline of activity. […] Furthermore, this assay endpoint can be referred to as a primary readout, because this assay has produced multiple assay endpoints where this one serves a reporter gene function. […]
Human liver HepG2 cells are transiently transfected with multiple reporter transcription units (MRTUs) in 6-well plates using FuGene 6 reagent (Roche; 3 ml FuGene/1 mg DNA). […] A major difference between the CIS and TRANS system is that in CIS activities of endogenous TFs are measured, whereas the TRANS assay evaluates changes in activities of exogenous, chimeric NR-Gal4 proteins. […] The fragments were purified using Qiaquick PCR columns (Qiagen), analyzed on an ABI 3130xL genetic analyzer (Applied Biosystems) with peak positions identified by using a set of X-rhodamine (ROX)-labeled MapMarker1000 molecular weight standards (BioVentures). […]

[4] = biological target: human Thyroid hormone Receptor beta (TRb), THRB (gene 7068) (UniProt P10828); assay: ATG_hTRb_XSP1: Attagene TRANS-FACTORIAL Multi-Species (XSP1) HepG2 Assay for human Thyroid hormone Receptor beta (TRb) (AID 2283808)
human Thyroid hormone Receptor beta (TRb), THRB (gene 7068), sequence (P10828 whole entry, looked up, the tested form may be a part): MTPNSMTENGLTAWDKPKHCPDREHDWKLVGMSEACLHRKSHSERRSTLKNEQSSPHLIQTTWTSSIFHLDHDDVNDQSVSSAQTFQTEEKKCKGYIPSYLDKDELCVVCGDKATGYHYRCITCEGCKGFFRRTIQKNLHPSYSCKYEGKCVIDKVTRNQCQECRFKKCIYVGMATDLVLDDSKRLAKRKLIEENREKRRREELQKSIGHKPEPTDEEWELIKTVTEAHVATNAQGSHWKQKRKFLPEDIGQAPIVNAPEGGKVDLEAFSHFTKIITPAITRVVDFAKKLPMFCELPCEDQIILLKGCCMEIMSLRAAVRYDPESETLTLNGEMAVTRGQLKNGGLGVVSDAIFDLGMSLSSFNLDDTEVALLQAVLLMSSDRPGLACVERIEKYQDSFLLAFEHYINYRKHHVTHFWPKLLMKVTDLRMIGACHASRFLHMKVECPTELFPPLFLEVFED
In short: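 HepG2 cells transiently transfected with reporter units driving GAL4-UAS reporters for chimeric NR-Gal4 proteins; 24 h chemical exposure with 3 nM 6-alpha-fluorotestosterone present. Reporter mRNA quantified by RT-PCR and capillary electrophoresis, gain of signal versus DMSO.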

[5] = ATG_XTT_Cytotoxicity_XSP1: Cytotoxicity Assessment in the Attagene TRANS-FACTORIAL Multi-Species (XSP1) HepG2 Assay (AID 2283810)
In short: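 XTT viability readout taken at 24 hours post-dosing in HepG2 liver cells co-treated with 3 nM 6-alpha-fluorotestosterone. Signal loss relative to DMSO controls reflects cytotoxicity.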

[6] = ATG_M_32_XSP1: Attagene TRANS-FACTORIAL Multi-Species (XSP1) HepG2 Assay for M32 Transcription Factor (Internal Marker) (AID 2283799)
In short: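 HepG2 cells transiently transfected with multi-species TRANS reporter units, dosed 24 h with 3 nM 6-alpha-fluorotestosterone present. Internal-marker reporter mRNA quantified by RT-PCR and capillary electrophoresis; positive-direction fit versus DMSO.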

[7] = test system: zebrafish Peroxisome Proliferator-activated Receptor gamma (PPARg), gene 557037; assay: ATG_zfPPARg_XSP1: Attagene TRANS-FACTORIAL Multi-Species (XSP1) HepG2 Assay for zebrafish Peroxisome Proliferator-activated Receptor gamma (PPARg) (AID 2283801)
In short: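 HepG2 cells transiently transfected with GAL4-UAS reporter units including a zebrafish PPARg–GAL4 chimera, dosed 24 h with 3 nM 6-alpha-fluorotestosterone present. Reporter mRNA quantified by RT-PCR, FAM labelling, HpaI digestion and capillary electrophoresis; induction versus DMSO.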

[8] = biological target: Nuclear receptor subfamily 1 group I member 2 (Mus musculus) (UniProt O54915); assay: ATG_mPXR_XSP1: Attagene TRANS-FACTORIAL Multi-Species (XSP1) HepG2 Assay for mouse Pregnane X Receptor (PXR) (AID 2283803)
Nuclear receptor subfamily 1 group I member 2 (Mus musculus), sequence (O54915 whole entry, looked up, the tested form may be a part): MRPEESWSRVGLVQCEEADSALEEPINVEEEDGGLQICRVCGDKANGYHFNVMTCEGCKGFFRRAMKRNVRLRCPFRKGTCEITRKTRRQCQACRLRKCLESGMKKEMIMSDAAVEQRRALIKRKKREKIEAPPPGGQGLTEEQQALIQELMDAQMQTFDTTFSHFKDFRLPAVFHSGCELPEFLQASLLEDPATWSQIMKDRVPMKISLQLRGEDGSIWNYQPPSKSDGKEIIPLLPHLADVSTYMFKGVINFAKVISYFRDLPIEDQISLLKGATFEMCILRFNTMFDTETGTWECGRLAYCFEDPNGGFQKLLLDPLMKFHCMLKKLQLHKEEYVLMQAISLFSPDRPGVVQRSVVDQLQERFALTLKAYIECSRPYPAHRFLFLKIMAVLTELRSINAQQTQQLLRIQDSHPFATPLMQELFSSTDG
In short: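 Transiently transfected HepG2 cells expressing a receptor-Gal4 chimera drive a GAL4-UAS reporter; 3 nM 6-alpha-fluorotestosterone included. Reporter mRNA read 24 h post-dose by RT-PCR and capillary electrophoresis; gain of signal relative to DMSO.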

[9] = test system: turtle Thyroid Hormone Receptor, alpha (TRa), gene 101949057; assay: ATG_trTRa_XSP1: Attagene TRANS-FACTORIAL Multi-Species (XSP1) HepG2 Assay for turtle Thyroid Hormone Receptor, alpha (TRa) (AID 2283806)
In short: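 HepG2 cells transiently transfected with GAL4-UAS reporter units and chimeric receptor-Gal4 constructs, with 3 nM 6-alpha-fluorotestosterone present. Reporter mRNA was quantified 24 h after dosing by RT-PCR, 6-FAM labelling and capillary electrophoresis; gain of signal versus DMSO.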

[10] = biological target: zebrafish Thyroid Hormone Receptor beta (TRb), thrb (gene 30607) (UniProt Q9PVE4); assay: ATG_zfTRb_XSP1: Attagene TRANS-FACTORIAL Multi-Species (XSP1) HepG2 Assay for zebrafish Thyroid Hormone Receptor beta (TRb) (AID 2283809)
zebrafish Thyroid Hormone Receptor beta (TRb), thrb (gene 30607), sequence (Q9PVE4 whole entry, looked up): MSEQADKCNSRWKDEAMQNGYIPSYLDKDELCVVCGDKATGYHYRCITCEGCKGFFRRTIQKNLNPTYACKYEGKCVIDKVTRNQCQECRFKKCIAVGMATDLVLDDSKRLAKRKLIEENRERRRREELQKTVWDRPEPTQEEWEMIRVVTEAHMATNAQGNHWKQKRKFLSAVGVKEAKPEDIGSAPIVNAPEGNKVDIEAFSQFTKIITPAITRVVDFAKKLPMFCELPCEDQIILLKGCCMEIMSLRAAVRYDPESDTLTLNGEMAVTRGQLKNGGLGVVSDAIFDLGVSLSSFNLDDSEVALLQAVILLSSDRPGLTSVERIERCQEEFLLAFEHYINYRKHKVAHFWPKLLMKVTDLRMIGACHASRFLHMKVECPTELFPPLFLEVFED
Description: ATG_XSP1_multi-species_TRANS is a cell-based, multiplexed assay created by modifying the existing Attagene TRANS-FACTORIAL system to include a panel of nuclear receptors from some or all the following species: human (Homo sapiens), mouse (Mus musculus), frog (Xenopus laevis), zebrafish (Danio rerio), chicken (Gallus gallus), and turtle (Chrysemys picta). The ECOTOX-FACTORIAL format uses HepG2, a human liver cell line, with measurements taken at 24 hours after chemical dosing in a 24-well plate. Xsp1 included 3 nM 6-alpha-fluorotestosterone to partially stimulate the androgen receptor.ATG_zfTRb_XSP1 is one of 29 assay components measured or calculated from the ATG_XSP1_multi-species_TRANS assay. It is designed to make measurements of mRNA induction, a form of inducible reporter, as detected with fluorescence intensity signals by Reverse transcription polymerase chain reaction (RT-PCR) and Capillary electrophoresis technology.The assay endpoint ATG_zfTRb_XSP1 was analyzed in the positive analysis fitting direction relative to DMSO as the negative control and baseline of activity. […] Furthermore, this assay endpoint can be referred to as a primary readout, because this assay has produced multiple assay endpoints where this one serves a reporter gene function. […]

O=c1cc(-c2ccccc2)oc2cc(O)cc(O)c12
outcome [1]: inactive
AC50 [2]: 9.68 µM (active) and 2.6 µM (active)
AC50 [3]: 42.2 µM (active) and 2.03 µM (active)

CN(CCOc1ccc(CC2SC(=O)NC2=O)cc1)c1ccccn1 (configuration not stated)
outcome [4]: inactive
outcome [5]: inactive
outcome [1]: inactive

CN(C)C(=N)N=C(N)N
outcome [6]: inactive
outcome [7]: inactive
AC50 [8]: 64.4 µM (active)
outcome [9]: inactive
outcome [10]: inactive
outcome [5]: inactive

O=C(Oc1ccccc1)c1ccc(O)cc1
AC50 [2]: 30.6 µM (active)
outcome [2]: inactive
AC50 [3]: 6.15 µM (active)
outcome [3]: inactive

CCCCCCCCCCCCN
AC50 [2]: 44.3 µM (active)
